EP2 mod = EP2 receptor modulators, cAMP readout, primary screen, cell-based, HTRF cAMP, PGE2 stimulation. EP2-expressing cells, cAMP HTRF FRET, PGE2 co-stimulation. hit rate 0.83% among 260,000. AID 940, 2007. induction, % at 25 µM. Prostaglandin E2 receptor EP2 subtype (Homo sapiens), P43116;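 active means compounds whose cAMP rise, as percent of the full-agonist control response, exceeds 60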;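 further: rat C6 glioma line stably carrying human EP2 under a CMV promoter; the protocol text gives 20 µM as final concentration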
p97 ATPase inh = inhibitors of human p97 ATPase, primary screen, biochemical; recombinant p97 ATPase, Kinase-Glo ATP luminescence, 3 h; inhibition, % at 8 µM; hit rate 0.42% among 220,000; in the data active means inhibition above about 15%
Hck Nef HTS = inhibitors of Nef-activated human Hck kinase, primary screen, biochemical, Z-Lyte FRET, 384-well, Hck-YEEI. Tyrosine-protein kinase HCK (Homo sapiens), P08631. inhibition, % at 20 µM. hit rate 0.68% among 220,000. AID 463187, 2010. Recombinant Hck-YEEI plus Nef, Z-Lyte FRET kinase assay;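 active means Hck-Nef kinase inhibition above about 50%, limit read from the data; inactive means inhibition below that limit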
Target sequence (P08631 whole entry, looked up): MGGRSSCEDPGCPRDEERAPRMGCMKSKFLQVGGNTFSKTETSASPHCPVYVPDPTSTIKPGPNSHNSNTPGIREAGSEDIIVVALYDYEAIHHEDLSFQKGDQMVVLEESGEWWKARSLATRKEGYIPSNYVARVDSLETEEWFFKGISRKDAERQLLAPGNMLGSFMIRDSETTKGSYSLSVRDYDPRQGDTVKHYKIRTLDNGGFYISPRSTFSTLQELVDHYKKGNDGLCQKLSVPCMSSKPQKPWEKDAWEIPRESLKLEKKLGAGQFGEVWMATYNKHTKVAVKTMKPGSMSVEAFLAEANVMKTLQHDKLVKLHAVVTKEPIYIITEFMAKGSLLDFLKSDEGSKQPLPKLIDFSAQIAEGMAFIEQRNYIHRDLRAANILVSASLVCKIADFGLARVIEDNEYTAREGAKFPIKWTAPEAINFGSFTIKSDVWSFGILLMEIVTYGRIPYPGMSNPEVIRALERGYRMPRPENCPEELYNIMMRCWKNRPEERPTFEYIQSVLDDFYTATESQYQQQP
Arbovirus inh = antivirals against arbovirus infection, primary screen, cell-based, full library, 10K replicate subset; AID 1251, 2008; arbovirus infection cell-based antiviral screen; inhibition, % at 10 µM; hit rate 0.37% among 200,000; in the data active means inhibition above about 30%
EP2 antag = human EP2 receptor antagonists, primary screen, TR-FRET cAMP, C6 glioma cells. AID 1422, 2008. Prostaglandin E2 receptor EP2 subtype (Homo sapiens), P43116. hit rate 0.52% among 260,000. inhibition, % at 25 µM. C6 glioma cells expressing human EP2; cells stimulated with saturating PGE2;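 active means percent inhibition above 40 after rounding to a whole number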;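 further: rat C6 glioma host cells with rolipram phosphodiesterase inhibitor present; the protocol text gives 20 µM as final concentration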
EP2 cAMP induct = cAMP induction in EP2, EP4, beta2-AR and parental cells, confirmation, counter-screen for EP2 modulator project, cell-based, five parallel assays, C6 glioma, HEK293; shares compounds with EP2 mod; cAMP HTRF induction; plus low (about EC15) PGE2 agonist; calls only at 20 µM (by protocol); hit rate 47% among 1,300; AID 1080, 2008;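 active means cAMP induction above 50% in the main assay while under 30% in all four parallel counter assays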;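 further: rat C6 glioma cells stably expressing human EP2 receptor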
Numbers stand for hits; . = inactive; / = no result given; + = active, no number; ! = a repeat was not active. Sampled rows, rich in hits. Any-hit rate of the full collection: about 2.4%.

SMILES	EP2 mod	p97 ATPase inh	Hck Nef HTS	Arbovirus inh	EP2 antag	EP2 cAMP induct
Cc1noc(C)c1CCC(=O)N[C@@H](Cn1nc(-c2cccs2)ccc1=O)C(C)C	.	/	/	/	.	/
CCn1c2ccccc2c2nc3ccccc3nc21	62	.	.	.	.	.
COCCNc1nc(-c2ccccc2)nc2ccccc12	.	.	.	.	.	/
Cc1ccc(NC(=O)CSc2nnc(CSc3nc(C)cc(C)n3)n2C)c(C)c1	.	/	/	/	.	/
C=CCc1cccc(C=Nc2cc(Br)ccc2O)c1O	67	.	.	.	.	+
O=C(Nc1ccc(Cl)c(C(F)(F)F)c1)NC1CC2CCCC(C1)N2C1CC1 (stereo unspecified)	/	.	.	/	40.9	/
CCC(=O)N1CCc2cc(C(O)CN3CCC(O)(c4ccc(F)cc4)CC3)ccc21 (stereo unspecified)	.	/	/	/	.	/
Cc1cccc2[nH]c3c(N4CCC5(CC4)OCCO5)ncnc3c12	.	.	.	.	.	/
O=c1c2c(n3nnnc3n1-c1ccccc1)-c1ccccc1CC21CCCC1	73	.	.	.	.	+
CC(C)c1ccc(OCC(=O)NC(=S)Nc2ccc3c4c(cccc24)CC3)cc1	66	.	.	.	.	.
Cn1c(=O)c2c(SCc3ccccc3)nc(C3CC3)nc2n(C)c1=O	73.5	.	.	/	.	/
Cc1ccc(C)c(N2CCN(Cc3nnnn3CC3CCCO3)CC2)c1 (stereo unspecified)	.	/	/	/	.	/
CC(=O)c1sc2nc(-c3ccc(C)cc3)c3c(c2c1N)CCCC3	72	.	.	.	.	+
COc1ccc2[nH]c(=O)c(CN(Cc3cccs3)S(=O)(=O)c3ccc(C(C)=O)cc3)cc2c1	.	/	/	/	66	/
O=c1[nH]c(-c2ccc(O)cc2)nc2scc(-c3cccs3)c12	.	.	.	/	.	/
Cc1ccc(NC2=C(C(=O)c3ccccc3)N(C)S(=O)(=O)c3ccccc32)cc1	66	.	.	.	.	.
O=C(c1cccs1)N1N=C(c2ccc(O)cc2)CC1c1ccccc1 (stereo unspecified)	64.5	.	.	.	.	/
O=C1NC(=S)S/C1=C\c1coc2ccccc2c1=O	.	.	88	.	.	/
O=C(c1ccc(CN2CCCCC2)o1)N1CCC(c2[nH]ncc2-c2ccncc2)CC1	.	/	/	/	/	/
CCN(CC)c1ccc2cc(I)c(=O)oc2c1	.	/	/	/	.	/
COc1ccc(N(Cc2ccccc2)S(=O)(=O)c2ccc(C)cc2)cc1	69	.	.	.	.	+
CC1(C)C2CCC(C2)C1(C)NC(=O)CNCCN1CCCCC1 (stereo unspecified)	.	/	/	/	.	/
CCOc1cc(NC(=O)C2=Cc3ccccc3OC2)c(OCC)cc1NC(=O)CC	.	/	/	/	.	/
Cc1cccc(Cn2c(Cc3ccccc3)nc3ccccc32)c1	93	.	.	.	.	+
CCOC(=O)c1cnc2c(c(C)nn2C)c1Oc1ccc(Cl)cc1	67	.	.	.	.	+
SMILES	EP2 mod	p97 ATPase inh	Hck Nef HTS	Arbovirus inh	EP2 antag	EP2 cAMP induct
c1cncc(-c2noc(C34CC5CC(CC(C5)C3)C4)n2)c1	63.1	.	.	.	.	/
Cc1cc(C)c2nc(N3CCCCC3)c(C#N)cc2c1	63	/	/	/	.	/
Cc1cccc(-n2c(=O)c3c4c(sc3n3c(=S)[nH]nc23)CCC4)c1	.	.	.	34	.	/
COc1ccc(Cl)cc1C(=O)NNC(=O)C1COc2ccccc2O1 (stereo unspecified)	.	.	.	.	.	/
CCCCN1C=C(C(=O)OC)C(c2ccccc2Cl)C(C(=O)OC)=C1	69	.	.	.	.	+
COCc1nc2ccccc2n1Cc1ccccc1C	.	.	.	.	.	/
CCN1CCN(c2ccc(NC(=O)c3cc(OC)cc(OC)c3)cc2)CC1	.	/	/	/	.	/
COc1ccc(-c2noc(COc3ccc4c(c3)OCO4)n2)cc1OC	.	.	.	.	.	/
C=CCSc1nc2ccccc2c(=O)n1CCc1ccccc1	70.0	/	/	/	.	/
COc1ccc(S(=O)(=O)N2c3cc(C)ccc3OCC2C(C)(C)C)cc1 (stereo unspecified)	66	.	.	.	.	+
CCn1c(SCC(=O)NCc2ccco2)nc2ccccc2c1=O	.	.	.	.	.	/
O=C(Nc1scc(-c2ccc(F)cc2)c1C(=O)O)c1ccco1	.	.	.	35	.	/
CCCCOc1ccccc1C1C(C(=O)OC)=C(C)N(C)C(C)=C1C(=O)OC	94	.	.	.	.	+
COc1cccc2cc(/C(=N/O)c3ccccc3)oc12	68	.	.	.	.	+
Cn1cc(C(N)=O)c2ccccc21	.	.	.	.	.	/
COc1ccccc1N(C(=O)NCc1ccccc1)C1=NCC(C)S1 (stereo unspecified)	69	.	.	.	.	+
Oc1ccc(-c2nc3cnccn3c2NCc2cccs2)c(O)c1	.	/	/	/	.	/
Cc1cccc(Oc2nc(-c3ccccc3)cc(C)c2S(C)(=O)=O)c1C	72	.	.	.	.	+
C=CCn1c(N2CCC(C(=O)NCc3cc(OC)cc(OC)c3)CC2)nc2ccccc21	.	/	/	/	.	/
Fc1cc(F)c(C2SCCN2C(=S)Nc2cccc(C(F)(F)F)c2)c(F)c1 (stereo unspecified)	.	.	.	/	.	/
COc1ccc(Cl)cc1NC(=O)CSc1nnc(-c2ccncc2)n1-c1cccc(Cl)c1	.	/	/	/	.	/
N#Cc1c(NC(=O)/C=C/c2ccco2)sc2c1CCCC2	.	.	.	.	.	/
COCCCn1c(=N)c(C(=O)OC)cc2c(=O)n3cccc(C)c3nc21	.	/	/	/	.	/
COc1ccccc1N1C(=O)C2CC(C)=C(C)CC2C1=O (stereo unspecified)	.	.	.	.	.	/
C=CCOC(=O)C1=C(C)Nc2ncnn2C1c1cc(Br)ccc1F (stereo unspecified)	.	.	.	.	.	/
SMILES	EP2 mod	p97 ATPase inh	Hck Nef HTS	Arbovirus inh	EP2 antag	EP2 cAMP induct
CC(C)=CCc1c(O)cc2c(=O)c3ccc(O)cc3oc2c1O	/	/	/	/	.	/
Cc1ccccc1-c1nnnn1C1CCS(=O)(=O)C1 (stereo unspecified)	.	.	.	.	.	/
O=C(c1cccs1)N1N=C(c2ccccc2)CC1c1ccc(O)cc1 (stereo unspecified)	74	.	.	.	.	.
Nc1cccc(OCc2nc(N)nc(N)c2-c2ccc(Cl)cc2)c1	.	/	/	/	.	.
CCNc1cc(S(=O)(=O)C(F)(F)F)ccc1N	.	.	.	.	.	/
COc1ccc(S(=O)(=O)N2CCC(C(=O)NCCCOC(C)C)CC2)cc1Cl	.	/	/	/	.	/
Nn1cnc2c(c1=O)C1(CCCCC1)Cc1ccccc1-2	73	.	.	.	.	.
COc1cccc(N(C(=O)Cc2cccs2)C(C(=O)NC2CCCC2)c2ccc(C)o2)c1 (stereo unspecified)	.	/	/	/	.	/
